Source: the supplement of paper PMC10849652
About 8,800 targets were measured; listed, in parts, are those with a hit and a random draw of the rest. About 0.5% of all pairs of compound and target were hits.

Assays:
Test in all cases: log2 fold change, soluble protein after heating vs DMSO (PISA); higher = thermal stabilisation; K562 lysate, 10 uM; active = over 0.2 and 3.5 SD of the protein, either way, in both replicates (recomputed)
ibrutinib = compound: C=CC(=O)N1CCC[C@@H](n2nc(-c3ccc(Oc4ccccc4)cc3)c3c(N)ncnc32)C1 [ibrutinib]
Procedure, shortened: (§1)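 Thermal stability, expressed as log-two fold change relative to solvent controls, is given from duplicates. Crude K562 extract in PBS pH 7.4 with 1 mM MgCl2, at 1 mg/mL protein, was treated with 10 μM compound for 30 min and heated in aliquots for 3 min across 48°C-58°C. After pooling, adjustment to 0.5% NP-40 at 4°C and centrifugation at 21,000xg for 90 min, supernatant protein was measured by TMTpro 16plex LC-MS/MS with channel sums equalised.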

[1] = compound: CC(=O)c1cnc2ccc(-c3cc(Cl)c(O)c(Cl)c3)nc2c1N[C@H]1CC[C@H](CN(C)C)CC1
Procedure, shortened: as §1

ralimetinib = compound: CC(C)(C)Cn1c(N)nc2ccc(-c3[nH]c(C(C)(C)C)nc3-c3ccc(F)cc3)nc21 [ralimetinib]
Procedure, shortened: as §1

[2] = compound: CC(C)(O)CC(=O)NCCn1ccc2ncnc(Nc3ccc(Oc4cccc(C(F)(F)F)c4)c(Cl)c3)c21
Procedure, shortened: as §1

[3] = compound: CC(C)C1=C2N=C(C=C(N2N=C1)NCC3=CC=CC=C3)NCCCCCCN
Procedure, shortened: as §1

[4] = compound: CC1=C(C(CC(=O)N1)C2=CC=C(C=C2)C(F)(F)F)C(=O)NC3=C(C=C4C(=C3)C=NN4)F
Procedure, shortened: as §1

[5] = compound: CC1=C(C2=C(C=C1)C(=O)C3=CC=CC=C3N2CCCN)C
Procedure, shortened: as §1

[6] = compound: CC1=C(C=C(C=C1)NC(=O)C2=CC(=CC=C2)C(C)(C)C#N)NC3=CC4=C(C=C3)N=CN(C4=O)C
Procedure, shortened: as §1

[7] = compound: CC1=C(C=C(C=C1)NC(=O)C2=CC(=CC=C2)N(C)C)NC(=O)C3=CC=C(C=C3)O
Procedure, shortened: as §1

[8] = compound: CC1=CC=C(C=C1)SC2=C3C=C(SC3=CN=C2)C(=O)N
Procedure, shortened: as §1

Measured: log2 fold change

RFC4 (UniProt P35249)
Chain of UniProt P35249 (P35249 whole entry, looked up): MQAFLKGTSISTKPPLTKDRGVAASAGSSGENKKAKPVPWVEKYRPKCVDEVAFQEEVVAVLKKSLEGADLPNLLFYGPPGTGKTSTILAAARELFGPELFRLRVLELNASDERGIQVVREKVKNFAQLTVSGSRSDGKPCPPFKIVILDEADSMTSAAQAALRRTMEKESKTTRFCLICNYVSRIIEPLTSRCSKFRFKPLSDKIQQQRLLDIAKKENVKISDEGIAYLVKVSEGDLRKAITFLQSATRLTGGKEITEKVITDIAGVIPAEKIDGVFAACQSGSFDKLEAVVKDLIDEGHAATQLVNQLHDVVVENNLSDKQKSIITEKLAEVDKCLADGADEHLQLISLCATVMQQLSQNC
inactive: ibrutinib -0.01 | [1] -0.008 | ralimetinib -0.01 | [2] -0.015 | [3] 0.032 | [4] 0 | [5] 0.026 | [6] -0.001 | [7] 0.002 | [8] 0.019

RNF168 (UniProt Q8IYW5)
Chain of UniProt Q8IYW5 (Q8IYW5 whole entry, looked up): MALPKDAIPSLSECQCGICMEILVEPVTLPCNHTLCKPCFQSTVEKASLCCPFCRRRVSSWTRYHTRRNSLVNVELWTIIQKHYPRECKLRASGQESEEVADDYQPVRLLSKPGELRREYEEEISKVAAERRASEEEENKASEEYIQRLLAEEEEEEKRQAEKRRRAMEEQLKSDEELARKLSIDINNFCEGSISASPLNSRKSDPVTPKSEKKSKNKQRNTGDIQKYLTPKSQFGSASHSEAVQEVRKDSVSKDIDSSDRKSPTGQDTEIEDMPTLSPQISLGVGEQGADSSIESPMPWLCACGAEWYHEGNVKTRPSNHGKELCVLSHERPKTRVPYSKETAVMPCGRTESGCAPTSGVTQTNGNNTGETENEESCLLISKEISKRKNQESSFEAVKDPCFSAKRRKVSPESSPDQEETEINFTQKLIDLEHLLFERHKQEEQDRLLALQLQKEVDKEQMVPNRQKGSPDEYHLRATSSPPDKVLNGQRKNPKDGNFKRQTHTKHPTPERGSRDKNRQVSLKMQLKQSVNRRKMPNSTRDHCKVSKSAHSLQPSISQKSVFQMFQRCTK
inactive: ibrutinib 0.155 | [1] 0.144 | ralimetinib 0.004 | [2] -0.041 | [3] -0.034 | [4] -0.071 | [5] 0.031 | [6] 0.026 | [7] -0.04 | [8] 0.011

RMC1 (UniProt Q96DM3)
Chain of UniProt Q96DM3 (Q96DM3 whole entry, looked up): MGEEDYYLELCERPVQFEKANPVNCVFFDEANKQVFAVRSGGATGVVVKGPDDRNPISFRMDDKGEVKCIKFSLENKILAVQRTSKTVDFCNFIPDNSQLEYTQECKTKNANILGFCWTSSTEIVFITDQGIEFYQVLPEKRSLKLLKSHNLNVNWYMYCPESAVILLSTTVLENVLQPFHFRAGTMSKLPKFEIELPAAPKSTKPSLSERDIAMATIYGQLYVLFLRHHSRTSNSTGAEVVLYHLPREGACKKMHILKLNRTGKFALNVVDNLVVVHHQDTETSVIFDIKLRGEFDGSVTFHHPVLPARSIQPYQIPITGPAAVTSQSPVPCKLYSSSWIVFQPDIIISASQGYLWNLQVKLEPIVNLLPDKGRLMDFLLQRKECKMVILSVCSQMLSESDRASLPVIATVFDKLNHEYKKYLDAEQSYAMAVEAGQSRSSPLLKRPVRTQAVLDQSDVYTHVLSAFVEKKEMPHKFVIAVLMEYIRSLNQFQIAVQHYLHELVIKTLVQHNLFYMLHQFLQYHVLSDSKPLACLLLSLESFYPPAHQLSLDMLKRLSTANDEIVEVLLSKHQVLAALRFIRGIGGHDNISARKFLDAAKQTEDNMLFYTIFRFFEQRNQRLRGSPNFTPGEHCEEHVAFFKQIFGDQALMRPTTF
inactive: ibrutinib -0.004 | [1] 0.018 | ralimetinib 0.03 | [2] -0.024 | [3] -0.001 | [4] -0.017 | [5] -0.018 | [6] 0.009 | [7] 0.005 | [8] 0.027

RPL8 (UniProt P62917)
inactive: ibrutinib 0.031 | [1] 0.007 | ralimetinib 0.01 | [2] -0.002 | [3] -0.008 | [4] 0.012 | [5] -0.045 | [6] -0.076 | [7] -0.013 | [8] 0.011

RABL3 (UniProt Q5HYI8)
Chain of UniProt Q5HYI8 (Q5HYI8 whole entry, looked up): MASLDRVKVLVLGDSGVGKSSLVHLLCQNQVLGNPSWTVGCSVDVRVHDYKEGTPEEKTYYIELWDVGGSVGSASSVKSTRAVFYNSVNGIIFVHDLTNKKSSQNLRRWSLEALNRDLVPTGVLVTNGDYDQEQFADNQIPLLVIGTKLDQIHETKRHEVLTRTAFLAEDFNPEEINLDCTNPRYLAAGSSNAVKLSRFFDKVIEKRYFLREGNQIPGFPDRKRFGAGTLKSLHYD
inactive: ibrutinib 0.017 | [1] 0.014 | ralimetinib 0.153 | [2] -0.05 | [3] -0.047 | [4] 0.021 | [5] -0.043 | [6] 0.003 | [7] -0.141 | [8] 0.014

SEC24D isoform 2 (UniProt O94855)
inactive: ibrutinib 0.005 | [1] -0.024 | ralimetinib 0.01 | [2] -0.018 | [3] 0 | [4] -0.009 | [5] -0.011 | [6] 0.019 | [7] -0.035 | [8] 0.023

SAR1A (UniProt Q9NR31)
Chain of UniProt Q9NR31 (Q9NR31 whole entry, looked up): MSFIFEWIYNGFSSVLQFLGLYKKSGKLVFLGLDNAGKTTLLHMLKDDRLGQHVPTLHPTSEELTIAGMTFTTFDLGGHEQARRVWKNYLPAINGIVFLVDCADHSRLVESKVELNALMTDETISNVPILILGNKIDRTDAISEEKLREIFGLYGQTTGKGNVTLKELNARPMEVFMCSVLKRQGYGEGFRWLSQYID
inactive: ibrutinib -0.082 | [1] -0.105 | ralimetinib 0.027 | [2] -0.028 | [3] 0.026 | [4] 0.163 | [5] -0.042 | [6] 0.021 | [7] -0.045 | [8] 0.112

RFC5 (UniProt P40937)
Chain of UniProt P40937 (P40937 whole entry, looked up): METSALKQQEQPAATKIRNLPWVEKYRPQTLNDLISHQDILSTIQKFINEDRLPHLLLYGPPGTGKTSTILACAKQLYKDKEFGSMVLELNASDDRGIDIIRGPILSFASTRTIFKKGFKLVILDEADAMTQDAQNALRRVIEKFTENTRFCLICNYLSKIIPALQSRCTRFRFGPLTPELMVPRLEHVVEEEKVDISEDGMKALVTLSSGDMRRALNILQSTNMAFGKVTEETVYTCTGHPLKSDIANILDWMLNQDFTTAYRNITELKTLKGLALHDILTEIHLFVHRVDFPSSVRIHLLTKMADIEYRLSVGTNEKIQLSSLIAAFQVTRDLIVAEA
inactive: ibrutinib -0.038 | [1] -0.001 | ralimetinib 0.046 | [2] 0.02 | [3] 0.012 | [4] -0.002 | [5] -0.009 | [6] 0.014 | [7] 0.025 | [8] 0.018

SCML2 (UniProt Q9UQR0)
Chain of UniProt Q9UQR0 (Q9UQR0 whole entry, looked up): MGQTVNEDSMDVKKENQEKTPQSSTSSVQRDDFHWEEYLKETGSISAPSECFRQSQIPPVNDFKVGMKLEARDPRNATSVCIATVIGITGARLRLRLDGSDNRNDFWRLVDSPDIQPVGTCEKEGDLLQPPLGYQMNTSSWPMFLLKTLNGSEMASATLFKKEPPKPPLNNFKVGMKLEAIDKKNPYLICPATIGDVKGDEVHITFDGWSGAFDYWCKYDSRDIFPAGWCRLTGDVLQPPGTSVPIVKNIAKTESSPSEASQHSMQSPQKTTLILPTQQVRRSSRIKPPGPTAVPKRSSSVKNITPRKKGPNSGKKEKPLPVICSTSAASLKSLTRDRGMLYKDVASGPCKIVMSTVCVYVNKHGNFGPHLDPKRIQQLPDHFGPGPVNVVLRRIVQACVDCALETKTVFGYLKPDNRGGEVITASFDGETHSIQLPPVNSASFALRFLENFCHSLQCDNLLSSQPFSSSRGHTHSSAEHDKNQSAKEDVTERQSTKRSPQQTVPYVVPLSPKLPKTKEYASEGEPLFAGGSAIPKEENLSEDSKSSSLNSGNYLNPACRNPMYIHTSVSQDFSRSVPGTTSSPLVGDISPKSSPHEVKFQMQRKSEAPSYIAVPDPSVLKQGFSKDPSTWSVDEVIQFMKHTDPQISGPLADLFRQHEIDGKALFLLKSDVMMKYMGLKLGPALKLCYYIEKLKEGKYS
inactive: ibrutinib -0.011 | [1] 0.028 | ralimetinib 0.004 | [2] 0.034 | [3] -0.011 | [4] 0.011 | [5] -0.012 | [6] -0.015 | [7] -0.006 | [8] 0.109

RPLP0P6 (UniProt Q8NHW5)
inactive: ibrutinib 0.064 | [1] -0.005 | ralimetinib -0.01 | [2] -0.02 | [3] -0.009 | [4] -0.052 | [5] -0.028 | [6] 0.015 | [7] 0.01 | [8] -0.017

RPTOR (UniProt Q8N122)
inactive: ibrutinib -0.042 | [1] 0.008 | ralimetinib -0.001 | [2] -0.045 | [3] -0.012 | [4] 0.005 | [5] -0.039 | [6] 0.005 | [7] 0.038 | [8] 0.01

SDHC (UniProt Q99643)
Chain of UniProt Q99643 (Q99643 whole entry, looked up): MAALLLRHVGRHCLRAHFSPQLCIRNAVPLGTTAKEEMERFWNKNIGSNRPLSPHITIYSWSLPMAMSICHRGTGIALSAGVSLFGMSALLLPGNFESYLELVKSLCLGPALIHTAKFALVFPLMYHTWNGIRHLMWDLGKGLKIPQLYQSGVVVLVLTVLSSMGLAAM
inactive: ibrutinib 0.033 | [1] -0.012 | ralimetinib 0.064 | [2] -0.035 | [3] -0.05 | [4] -0.015 | [5] -0.013 | [6] -0.026 | [7] 0.023 | [8] 0.044

RPAP1 (UniProt Q9BWH6)
inactive: ibrutinib -0.016 | [1] 0.049 | ralimetinib 0.02 | [2] -0.015 | [3] -0.037 | [4] 0.011 | [5] -0.002 | [6] -0.013 | [7] 0.007 | [8] -0.033

REXO4 (UniProt Q9GZR2)
Chain of UniProt Q9GZR2 (Q9GZR2 whole entry, looked up): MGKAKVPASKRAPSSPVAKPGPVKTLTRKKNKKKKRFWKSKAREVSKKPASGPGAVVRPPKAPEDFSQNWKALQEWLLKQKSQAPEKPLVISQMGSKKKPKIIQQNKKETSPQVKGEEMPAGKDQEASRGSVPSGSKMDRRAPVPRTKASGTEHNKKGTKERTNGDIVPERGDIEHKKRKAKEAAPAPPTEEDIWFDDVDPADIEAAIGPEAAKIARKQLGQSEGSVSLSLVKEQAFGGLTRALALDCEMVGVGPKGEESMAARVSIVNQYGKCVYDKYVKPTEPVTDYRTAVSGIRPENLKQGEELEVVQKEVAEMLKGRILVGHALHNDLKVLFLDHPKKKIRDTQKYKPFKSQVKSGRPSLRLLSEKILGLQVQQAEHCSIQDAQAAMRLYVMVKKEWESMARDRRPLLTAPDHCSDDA
inactive: ibrutinib 0.014 | [1] 0.027 | ralimetinib 0.021 | [2] 0.074 | [3] -0.024 | [4] 0.023 | [5] -0.053 | [6] -0.043 | [7] 0.056 | [8] 0.008

RNF123 (UniProt Q5XPI4)
Chain of UniProt Q5XPI4 (Q5XPI4 whole entry, looked up): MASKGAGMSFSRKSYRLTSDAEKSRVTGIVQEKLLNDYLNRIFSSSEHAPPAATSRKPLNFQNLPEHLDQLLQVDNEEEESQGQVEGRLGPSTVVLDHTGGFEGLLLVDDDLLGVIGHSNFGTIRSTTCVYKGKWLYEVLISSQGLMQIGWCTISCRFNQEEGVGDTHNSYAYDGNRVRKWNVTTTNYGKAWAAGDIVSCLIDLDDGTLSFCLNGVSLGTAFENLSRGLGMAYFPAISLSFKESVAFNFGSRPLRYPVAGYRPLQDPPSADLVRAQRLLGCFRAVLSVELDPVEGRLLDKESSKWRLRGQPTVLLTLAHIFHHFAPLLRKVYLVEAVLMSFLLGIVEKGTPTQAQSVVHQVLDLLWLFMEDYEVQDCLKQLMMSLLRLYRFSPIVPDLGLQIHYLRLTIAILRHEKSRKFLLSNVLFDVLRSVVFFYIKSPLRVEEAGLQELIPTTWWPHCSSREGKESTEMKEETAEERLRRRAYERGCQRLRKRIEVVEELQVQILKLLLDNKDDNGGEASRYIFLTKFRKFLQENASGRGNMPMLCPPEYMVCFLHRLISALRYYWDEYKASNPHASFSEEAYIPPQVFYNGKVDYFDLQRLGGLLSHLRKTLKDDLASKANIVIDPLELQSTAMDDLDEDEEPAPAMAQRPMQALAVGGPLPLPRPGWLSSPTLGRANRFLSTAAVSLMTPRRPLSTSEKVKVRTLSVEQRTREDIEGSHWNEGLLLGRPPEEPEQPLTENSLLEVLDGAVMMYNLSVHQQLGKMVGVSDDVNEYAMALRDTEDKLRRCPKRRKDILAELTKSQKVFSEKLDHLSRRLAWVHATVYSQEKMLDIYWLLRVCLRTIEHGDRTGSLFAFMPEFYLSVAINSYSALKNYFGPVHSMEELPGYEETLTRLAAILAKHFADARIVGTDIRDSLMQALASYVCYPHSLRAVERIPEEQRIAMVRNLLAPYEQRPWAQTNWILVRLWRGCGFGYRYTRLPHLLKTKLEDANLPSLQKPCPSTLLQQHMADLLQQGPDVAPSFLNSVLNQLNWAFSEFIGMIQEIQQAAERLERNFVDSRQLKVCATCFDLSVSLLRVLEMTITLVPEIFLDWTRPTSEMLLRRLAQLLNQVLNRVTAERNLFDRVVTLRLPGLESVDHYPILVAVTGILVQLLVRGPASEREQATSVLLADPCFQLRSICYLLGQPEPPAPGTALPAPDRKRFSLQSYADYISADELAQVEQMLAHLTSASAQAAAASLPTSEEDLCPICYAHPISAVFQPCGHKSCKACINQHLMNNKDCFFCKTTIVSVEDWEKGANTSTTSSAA
inactive: ibrutinib 0.028 | [1] 0.017 | ralimetinib 0.029 | [2] -0.042 | [3] -0.003 | [4] -0.02 | [5] 0.001 | [6] 0.027 | [7] -0.016 | [8] 0.022
